The list is not random: actives were taken first. Their share in the collection is about 3.6%.
BJeLR lethal: kills HRASV12-expressing BJeLR cells | inhibition, % (concentration not given with the values) | 300,000 tested, 0.17% active | BJeLR (HRASV12) viability, CellTiter-Glo ATP luminescence, 48 h; in the data active = inhibition above about 50%; inconclusive = no clear call, values can overlap the other calls
Anthrax LF inh2: inhibitors of Bacillus anthracis lethal factor protease. P15917. multiplex microsphere protease cleavage assay, LF. inhibition, % at 10 µM. 360,000 tested, 0.12% active. AID 588501
BoNT-A LC inh2: BoNT A light chain protease inhibition; multiplex microsphere protease substrate cleavage, flow cytometry; inhibition, % at 10 µM; 360,000 tested, 0.17% active; AID 588499
Bead autofluor: flagged as autofluorescent in microsphere protease counterscreen. fluorescence intensity (test concentration not listed). AID 624483. compound autofluorescence counterscreen, microsphere flow cytometry; stronger effect = higher value. 360,000 tested, 3.1% active; in the data active = fluorescence intensity above about 16000; inconclusive = no clear call, values can overlap the other calls
SARS 3CLpro inh-1: SARS-CoV 3CLpro protease inhibition. P0C6X7. recombinant SARS-CoV 3CLpro, quenched FRET peptide cleavage. inhibition, % at 6 µM. 290,000 tested, 0.14% active. AID 1706; in the data active = inhibition above about 12%
BoNT-F LC inh: inhibitors of Botulinum neurotoxin F light chain protease | Multiplex microsphere protease cleavage assay, flow cytometry | inhibition, % at 10 µM | 360,000 tested, 0.22% active | AID 588497; in the data active = inhibition above about 35%, passing the limit was not always enough; inconclusive = no clear call, values can overlap the other calls
SARS 3CLpro inh-2: confirmation of SARS coronavirus 3C-like protease inhibitors; QFRET protease activity assay, 3CLpro; inhibition, % at 6 µM; shares compounds with SARS 3CLpro inh-1; 380 tested, 36% active; in the data active = inhibition above about 13%
Each line names hits and unclear results; the compound was inactive in the other large screens (follow-up assays come after a bar, where shown). Cut-off read from the data, not from the text of the source, unless noted: active = inhibition above about 30%; inconclusive = no clear call, values can overlap the other calls; inactive = below that.

CCCSc1nc(O)c(C(c2ccc(OC)c(O)c2)c2c(O)nc(SCCC)n(C)c2=O)c(=O)n1C	none
COc1ccc(CN2CCN(C3CCSCC3)CC2CCO)c(C)c1C (stereo not given)	none
O=C1CC(N2CCN(C/C=C/c3ccccc3)CC2)C(=O)N1Cc1cccs1 (stereo not given)	SARS 3CLpro inh-1 16 | SARS 3CLpro inh-2 inactive
Cc1nc2ccc(CN(C)c3ccc(C(=O)N[C@@H](CCC(=O)O)C(=O)O)s3)cc2c(=O)[nH]1	BJeLR lethal 71.9 (no result: Anthrax LF inh2, BoNT-A LC inh2, Bead autofluor, SARS 3CLpro inh-1, BoNT-F LC inh)
Cc1nnc(SCC(=O)N2CCC(C(N)=O)CC2)s1	none
CC1(C)CC(=O)c2cc3c(nc2C1)CC(C)(C)CC3=O	none
CC(C)(C)C1CCc2onc(C(=O)Nc3cccnc3)c2C1 (stereo not given)	SARS 3CLpro inh-1 14 | SARS 3CLpro inh-2 inactive
OC(CSc1nnnn1-c1ccccc1)Cn1c2ccccc2c2ccccc21 (stereo not given)	none (no result: BJeLR lethal, SARS 3CLpro inh-1)
COc1ccc(/C=C/C(=O)N(C(C)C)C(C)C)cc1Br	none
O=C(c1ccc(Cl)c(Cl)c1)N1CCC(=O)N([C@H](COCc2ccc(Cl)cc2)Cc2ccccc2)CC1	none (no result: BJeLR lethal, SARS 3CLpro inh-1)
CC(C)NC(=S)N(C)C1(c2ccccc2Cl)CCCCC1=O (stereo not given)	none
C(=C\c1ccccc1)/CN1CCN(C(c2cc3ccccc3o2)c2nnnn2C2CCCCC2)CC1 (stereo not given)	none (no result: BJeLR lethal, SARS 3CLpro inh-1)
Cc1ccnc(N2CCCC(C(=O)Nc3nnc(C)s3)C2)n1 (stereo not given)	none
O=C(Cc1cc(=O)oc2cc(O)ccc12)NC(Cc1ccc(Cl)cc1)C(=O)O (stereo not given)	none
CCCCCn1c(CN2CCN(Cc3ccccc3)CC2)nc2c1c(=O)[nH]c(=O)n2C	Bead autofluor 22888, SARS 3CLpro inh-1 13 | SARS 3CLpro inh-2 inactive
O=C(CN1CCN(S(=O)(=O)/C=C/c2ccccc2)CC1)NCC(F)(F)F	none
COc1cccc(N2C(=O)/C(=C/c3ccc(C)o3)C(=O)NC2=S)c1	SARS 3CLpro inh-1 13 | SARS 3CLpro inh-2 inactive
CC1(C)CC(=O)C=C(c2ccc(-c3cnc4ccccc4c3)cc2)C1=O	none (no result: BJeLR lethal, SARS 3CLpro inh-1)
Cc1cc(SCC(=O)N/N=C/c2ccc(O)c(O)c2O)c(C)cc1Br	Bead autofluor 22001
CC(C)Oc1ccc(/C=N/NC(=O)c2nnn(-c3nonc3N)c2CN(C)c2ccccc2)cc1	SARS 3CLpro inh-1 14 | SARS 3CLpro inh-2 inactive
Cc1ccc2c(c1)-c1cc(C)nn1C(c1ccc3c(c1)OCO3)N2 (stereo not given)	Anthrax LF inh2 inconclusive, Bead autofluor inconclusive
O=C(Cn1nnc2ccccc21)c1ccc(Br)cc1	SARS 3CLpro inh-1 57 | SARS 3CLpro inh-2 55
CC1Cc2ccccc2N1C(=O)c1ccc2nccnc2c1 (stereo not given)	BoNT-F LC inh inconclusive
CCN(Cc1ccccc1)S(=O)(=O)c1nc2nc(C)c(C)c(C)n2n1	Bead autofluor 17154
CCCCNC(=S)NCc1ccc2c(c1)cc(C)n2C	BoNT-A LC inh2 30
COc1ccc(C2CC(c3cccs3)=NN2C(=O)CCl)cc1OC (stereo not given)	SARS 3CLpro inh-1 74 | SARS 3CLpro inh-2 81
O=C1C2C3C=CC(CC3)C2C(=O)N1c1ccc(Cl)cc1 (stereo not given)	none (no result: Anthrax LF inh2, BoNT-A LC inh2, Bead autofluor, BoNT-F LC inh)
COc1ccc(N(C(=O)Cn2nnc3ccccc32)C2(C(=O)NC3CCCC3)CCCCC2)cc1	SARS 3CLpro inh-1 30 | SARS 3CLpro inh-2 43
Oc1ccc(Cl)cc1Cc1cc(Cl)ccc1O	SARS 3CLpro inh-1 13 | SARS 3CLpro inh-2 inactive
O=C(Nc1ccc(Cl)cc1)Nc1ccccc1CC[N+](=O)[O-]	none
COc1ccc(NC(=O)c2ccc3c(=O)n(-c4ccc(OC)cc4OC)c(=S)[nH]c3c2)cc1	SARS 3CLpro inh-1 14 (no result: BJeLR lethal) | SARS 3CLpro inh-2 inactive
Cc1ccc(C2=NN(C(=O)CCl)C(c3cccs3)C2)o1 (stereo not given)	SARS 3CLpro inh-1 14 | SARS 3CLpro inh-2 59
CCOC(=O)c1c(C)oc2c1c1c(c3ccccc32)OCN(Cc2ccccn2)C1	SARS 3CLpro inh-1 13 | SARS 3CLpro inh-2 inactive
Cc1ccc(S(=O)(=O)NCc2ccccc2)cc1C(=O)NCc1ccncc1	none (no result: BJeLR lethal, SARS 3CLpro inh-1)
Cc1ccc(S(=O)(=O)N2CCOC2CNC(=O)C(=O)NCc2ccc3c(c2)OCO3)cc1 (stereo not given)	none
Cc1ccc(OCCOCCNC(C)C)c(Br)c1	none
Oc1ccc(CCNc2ncnc3ccc(Cl)cc23)cc1	none
COc1ccc2cc(C3(C)NC(=O)N(CC(=O)NCc4ccco4)C3=O)ccc2c1 (stereo not given)	Bead autofluor 21910, SARS 3CLpro inh-1 16 | SARS 3CLpro inh-2 12
COc1cc(C2CC(c3cccs3)=NN2C(=O)CCl)ccc1OC(F)F (stereo not given)	BJeLR lethal 96, SARS 3CLpro inh-1 56 | SARS 3CLpro inh-2 74
O=C(Oc1ccc2ccc(=O)oc2c1)c1cccs1	SARS 3CLpro inh-1 20 | SARS 3CLpro inh-2 35
Cc1ccc(C(=O)Oc2ccc3c(c2)ncn3C)cc1	SARS 3CLpro inh-1 22 | SARS 3CLpro inh-2 31
O=C1NC[C@@H](CCCCN2CCN(CC3CCCCC3)C(=O)C2=O)N(CCC2CCCCC2)C1=O	none (no result: BJeLR lethal, SARS 3CLpro inh-1)
CC1CCC2C(=O)N(c3cc(Cl)ccc3OC(=O)c3ccco3)C(=O)C2C1 (stereo not given)	SARS 3CLpro inh-1 46 | SARS 3CLpro inh-2 60
CCCC(=O)Oc1ccc2c(C)cc(=O)oc2c1	SARS 3CLpro inh-1 17 | SARS 3CLpro inh-2 24
COC(=O)c1cc2sccc2n1CC(=O)Nc1ccc(OC)c(OC)c1OC	SARS 3CLpro inh-1 14 | SARS 3CLpro inh-2 inactive
Cc1ccc2c(=O)cc(C(=O)NC3CCS(=O)(=O)C3)oc2c1C (stereo not given)	none
CCS(=O)(=O)N1Cc2cc(C(=O)N(C)C)nc(-c3cccc(-c4ccc(F)cc4)c3)c2[C@@H]1CCO	none (no result: BJeLR lethal, SARS 3CLpro inh-1)
Cn1cnc2cc(NC(=O)c3ccc(Cl)cc3)ccc21	SARS 3CLpro inh-1 33 | SARS 3CLpro inh-2 31
CCCCOc1ccc(-n2nc(C)cc2C)nn1	none
COc1ccc(/C=N/NC(=O)Cn2nnc3ccccc32)cc1OC	SARS 3CLpro inh-1 12 | SARS 3CLpro inh-2 16
O=CN1CCC(=O)N(Cc2ccccc2)c2ccccc21	BoNT-A LC inh2 inconclusive, Bead autofluor 24835
CN(CCc1ccccc1)C(=O)c1cc(COc2cccc(C(F)(F)F)c2)on1	SARS 3CLpro inh-1 13 | SARS 3CLpro inh-2 inactive
O=C(CN1CCc2ccccc21)NC(=O)NC1CCCCC1	none
CCN1CCN(c2nc(N(C)c3ccccc3)nc(N)c2[N+](=O)[O-])CC1	none
O=C(O)c1cccc(NC(=S)NC(=O)C(c2ccccc2)c2ccccc2)c1	SARS 3CLpro inh-1 14 | SARS 3CLpro inh-2 inactive
Cn1cnc2cc(OC(=O)c3ccccc3)ccc21	SARS 3CLpro inh-1 15 | SARS 3CLpro inh-2 inactive
O=C(CSc1ncnc2scc(-c3ccccc3)c12)Nc1ccc(C(=O)O)cc1	SARS 3CLpro inh-1 13 | SARS 3CLpro inh-2 inactive
NC(=O)Nc1ccc(C(=O)OCC(=O)c2c[nH]c3ccccc23)cc1	none (no result: BJeLR lethal, SARS 3CLpro inh-1)
Cc1c(C(=O)Nc2ccc(S(=O)(=O)N(C)C3CCN(C)CC3)cc2)oc2c(Cl)cccc12	none (no result: Anthrax LF inh2, BoNT-A LC inh2, Bead autofluor, SARS 3CLpro inh-1, BoNT-F LC inh)
Cc1ccc(S(=O)(=O)N2CCOCC2)cc1NC(=O)COC(=O)CSc1ccc(Br)cc1C	Bead autofluor 22185
